Test results reported in PubChem BioAssay.

Tests used:
[1] = test system: Human papillomavirus type 1a protein E7 (residues 44-93); assay: small molecules binding HPV E7 44-93 – biochemical, small-molecule microarray, residues 44-93, 635 nm fluorescence, primary screen (AID 1108); settings: fluorescence 635 nm, higher = more signal;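 also: E7 fragment applied at 1 µg/mL in TBST for 1 h at 4 C; score combines spot fluorescence with its signal to noise ratio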
[2] = hepatitis C replication reporter changes, two-sided – Huh7 cells, luciferase reporter, HCV replication inhibitor project, primary screen (AID 1109); settings: Huh7 HCV replicon luciferase reporter, 48 h; higher = more signal;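 also: huh7 hepatoma cells harbouring a luciferase neomycin HCV replicon reporter; luciferase luminescence as measure of HCV replicon replication; test concentration not given here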
[3] = molecular target: Left-right determination factor 2 (Homo sapiens) (UniProt O00292); assay: small molecules binding LEFTY2 protein – biochemical, small-molecule microarray, 635 nm fluorescence scan, primary screen (AID 1110); settings: higher = more signal
[4] = molecular target: Calmodulin-1 (Homo sapiens) (UniProt P0DP23); assay: small molecules binding calmodulin-1 with EGTA – biochemical, small-molecule microarray, Cy5-labelled CALM1, profiling panel (AID 1111); settings: Cy5-CALM1 binding fluorescence, higher = more signal;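 also: labelled calmodulin applied in Tris saline Tween buffer holding calcium plus EGTA and DTT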
[5] = molecular target: Calmodulin-1 (Homo sapiens) (UniProt P0DP23); assay: small molecules binding Ca-loaded calmodulin-1 – biochemical, small-molecule microarray, Cy5-labelled CALM1, plus calcium, artefact control for SMM control-protein annotation, profiling panel (AID 1112); settings: Cy5-CALM1 binding fluorescence, higher = more signal;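 also: score merges spot fluorescence with signal to noise from triplicate slides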
[6] = probe aWnt5a binding to arrayed compounds – biochemical, biotinylated probe, 635/667 nm fluorescence, primary screen (AID 1113); settings: small-molecule microarray, higher = more signal;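 also: score merges 667 nm fluorescence intensity with signal-to-noise per printed feature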
[7] = probe aShh binding to arrayed compounds – biochemical, biotinylated probe, 635/667 nm fluorescence, primary screen (AID 1114); settings: small-molecule microarray, higher = more signal;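 also: probe is biotin-labelled aShh protein from a stem cell growth factor screen; measures binding of labelled protein to compounds printed on the slide; score merges feature fluorescence at 667 nm with signal-to-noise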
[8] = probe aNog binding to arrayed compounds – biochemical, biotinylated probe, 635/667 nm fluorescence, primary screen (AID 1115); settings: small-molecule microarray, higher = more signal;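 also: probe is biotinylated aNog protein used at 0.15 µg/mL for 1 h at 4 C; z-score combines 667 nm fluorescence of each spot with its signal to noise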
[9] = molecular target: Torsin-1A-interacting protein 1 (Homo sapiens) (UniProt Q5JTV8); assay: compound microarray binding of lysate hLAP1 – cell lysate, small-molecule microarray, COS7 lysate, 635/667 nm fluorescence, primary screen (AID 1116); settings: 635 nm fluorescence, higher = more signal
[10] = molecular target: Alpha-bungarotoxin (Bungarus multicinctus) (UniProt P60615); assay: compounds binding labelled alpha-BTX control protein – biochemical, small-molecule microarray, Alexa647 label, 635/667 nm fluorescence, artefact control for SMM control protein annotation, profiling panel (AID 1117); settings: alpha-BTX-A647 binding fluorescence, higher = more signal
Sequence of Alpha-bungarotoxin (Bungarus multicinctus) (P60615 whole entry, looked up): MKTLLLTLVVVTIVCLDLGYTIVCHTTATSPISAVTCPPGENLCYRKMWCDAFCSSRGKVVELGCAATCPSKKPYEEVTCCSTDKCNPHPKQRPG

Sequence of Torsin-1A-interacting protein 1 (Homo sapiens) (Q5JTV8 whole entry, looked up): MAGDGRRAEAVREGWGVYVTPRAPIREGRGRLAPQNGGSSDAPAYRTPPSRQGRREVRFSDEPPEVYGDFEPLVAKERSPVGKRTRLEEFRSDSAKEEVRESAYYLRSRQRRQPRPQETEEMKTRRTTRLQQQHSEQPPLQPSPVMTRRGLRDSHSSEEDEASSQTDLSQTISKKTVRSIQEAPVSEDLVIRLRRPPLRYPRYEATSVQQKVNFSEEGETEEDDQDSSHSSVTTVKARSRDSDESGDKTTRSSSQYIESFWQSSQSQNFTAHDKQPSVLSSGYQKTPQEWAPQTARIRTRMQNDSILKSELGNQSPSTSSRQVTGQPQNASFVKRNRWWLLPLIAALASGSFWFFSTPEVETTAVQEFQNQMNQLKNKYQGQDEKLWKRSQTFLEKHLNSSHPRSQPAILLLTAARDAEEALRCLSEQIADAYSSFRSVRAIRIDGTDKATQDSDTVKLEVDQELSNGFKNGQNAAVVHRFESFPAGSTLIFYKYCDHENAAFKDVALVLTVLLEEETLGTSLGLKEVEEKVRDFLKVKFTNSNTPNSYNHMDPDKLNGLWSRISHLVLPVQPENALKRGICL
Sequence of Left-right determination factor 2 (Homo sapiens) (O00292 whole entry, looked up): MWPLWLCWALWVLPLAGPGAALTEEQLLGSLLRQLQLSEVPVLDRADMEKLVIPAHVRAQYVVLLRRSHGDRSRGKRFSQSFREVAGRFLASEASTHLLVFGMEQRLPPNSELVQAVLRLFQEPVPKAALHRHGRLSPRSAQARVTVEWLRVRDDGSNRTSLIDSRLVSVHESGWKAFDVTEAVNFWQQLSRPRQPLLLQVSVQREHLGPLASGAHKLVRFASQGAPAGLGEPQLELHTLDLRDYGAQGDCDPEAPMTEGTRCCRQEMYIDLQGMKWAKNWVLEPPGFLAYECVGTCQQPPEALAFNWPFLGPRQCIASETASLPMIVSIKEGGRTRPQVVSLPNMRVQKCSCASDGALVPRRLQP

Structure (SMILES)	composite z-score [1]	z-score [2]	composite z-score [3]	composite z-score [4]	composite z-score [5]	composite z-score [6]	composite z-score [7]	composite z-score [8]	composite z-score [9]	composite z-score [10]
COC(=O)C(CC#Cc1ccc2c(c1)[C@]1(C(=O)N2)[C@H](c2ccc(O)cc2)N2[C@H](c3ccccc3)[C@H](c3ccccc3)OC(=O)[C@H]2[C@@H]1C(=O)N1CCc2cc(OC)c(OC)cc2C1)C(=O)OC	0.85	-0.163	0.737	0.267	-0.521	0.324	0.383	-0.23	1.25	1.55
C=CC(CO)NC(=O)OCC1c2ccccc2-c2ccccc21 (stereo not given)	0.0077	-0.479	0.407	-0.0914	-0.885	0.048	-0.426	-0.208	-0.141	0.252
C=C(CC1([C@@H](NP(=O)(c2ccccc2)c2ccccc2)[C@H]2C[C@@H]2CCN(C(=O)OCC)S(=O)(=O)c2ccc(C)cc2)CC1)c1ccccc1	1.39	-2.09	-0.763	1.88	1.07	0.0267	0.935	1.06	0.379	0.749
CN1C(=O)[C@]2(CCS(=O)(=O)c3ccccc3)N=C(c3ccc(OCCCO)cc3)O[C@@H]2c2ccccc21	1.5	-2.63	-0.249	1.11	-0.545	-0.0704	-0.0119	-0.122	0.0996	0.836
C=CCN1C(=O)[C@]2(O[C@H](CCO)[C@@H]([Si](C)(C)c3ccc(OC)cc3)[C@@H]2C)c2ccccc21	0.925	-5.21	-0.774	-0.0667	-0.0278	-0.232	-0.358	-0.118	-0.547	-0.0693
COc1ccc([Si](C)(C)[C@@H]2[C@@H](CC(=O)N(CCO)Cc3ccccc3)O[C@]3(C(=O)N(Cc4ccc(N5CCC5=O)cc4)c4ccccc43)[C@H]2C)cc1	-0.382	-4.13	1.14	0.086	0.734	-0.176	0.0898	-0.194	0.357	0.295
CCOC(=O)C1=CC[C@@H](c2ccccc2Cl)N(S(=O)(=O)c2ccc(C)cc2)[C@H]1c1cccc(OC)c1	0.414	-0.587	-0.0038	0.107	0.369	0.0382	0.123	0.216	0.111	0.253
COc1cc2c(cc1O)C(c1ccc(CN3CCCC3)cc1)N(Cc1ccc([N+](=O)[O-])o1)CC2 (stereo not given)	-1.17	-1.05	0.313	0.383	0.958	-0.167	-0.193	0.0692	1.12	0.951
CCCCC(O)C1C=CC2C(=O)NC(=O)C2N1Nc1ccc(Cl)cc1Cl (stereo not given)	0.694	-1.12	-1.11	0.436	0.476	0.0915	0.0483	1.31	-0.0411	1.1
COC(=O)c1ccc([C@H](NC(=O)c2ccccc2)[C@]2(C)C[C@H]2C2CCCCC2)cc1	1.3	-1.61	-0.254	1.73	1.47	0.0805	0.315	1.68	0.462	1.09
C=CC[C@@]12N=C(c3ccc(OCCCO)cc3)O[C@@H]1c1ccccc1N(Cc1ccccc1)C2=O	0.598	-2.27	0.657	0.792	0.355	0.127	-0.114	1.1	1.16	0.858
O=C1C2C=CC(C(O)c3ccc([N+](=O)[O-])cc3)N(Nc3ccccc3)C2C(=O)N1c1ccccc1 (stereo not given)	0.342	0.649	-0.0424	0.0871	-0.447	-0.0512	0.284	-0.175	-0.175	-0.0428
C=CCC(OC(C)=O)[C@@H]1[C@@H](N(Cc2cccc3ccccc23)C(=O)c2ccc(-c3ccccc3)cc2)c2cc(OCCCO)ccc2N1C(=O)c1ccc2ccccc2n1 (stereo not given in full)	0.237	0.15	0.258	0.249	0.979	-0.0685	0.158	-0.278	0.529	-0.0098
O=C1O[C@H](c2ccccc2)[C@H](c2ccccc2)N2[C@H]1[C@@H](C(=O)N1CCN(c3ncccn3)CC1)[C@]1(C(=O)Nc3ccccc31)[C@H]2c1ccc(O)cc1	1.43	-1.9	-0.412	1.28	0.618	-0.0643	-0.119	0.265	-0.15	0.593
O=C1OCCC=C[C@H]2OC34C=CCN(CCN5CCOCC5)C(=O)[C@H]3N(CCCO)C(=O)[C@@H]4C12 (stereo not given in full)	-0.211	-1.03	-0.861	-0.572	-1.17	-0.228	-0.144	-0.318	-0.79	-0.386
C=C(COC)C(=O)CC[C@@H](OC(=O)c1cccnc1)c1cccc(OCCO)c1	0.743	-1.64	-0.116	-0.725	-0.89	-0.0731	0.0121	1.09	0.295	-0.101
C=CCC(OC(C)=O)[C@@H]1[C@@H](N(Cc2ccc(-c3ccccc3)cc2)C(=O)c2cccc3ccccc23)c2cc(OCCCO)ccc2N1C(=O)c1ccc2ccccc2c1 (stereo not given in full)	0.403	-0.464	-0.0981	0.187	0.188	-0.0685	-0.399	-0.258	-0.0482	0.971
